Assay outcomes as filed in PubChem BioAssay.
Compounds with a hit are over-represented: about 1.6% of the library has one in this group of screens.
MLLE-PAM2 inh: inhibitors of microRNA-mediated deadenylation, human PABP1 MLLE binding. P11940. GST-MLLE / FITC-PAM2 fluorescence polarization. inhibition, % at 20 µM. 360,000 compounds, 0.36% hits. AID 588489; in the data active = inhibition above about 35%, passing the limit was not always enough;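 also: plate controls were DMSO wells with GST-MLLE for no effect and wells lacking GST-MLLE protein for full effect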
PABP FP inh: PABP-poly(A) binding inhibition. PABP-poly(A) RNA binding, fluorescence polarization. calls only at 35 µM. 290,000 compounds, 1% hits;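 also: calls also rest on retests at 20 µM and on dose response follow-up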
eIF4H FP inh: inhibitors of RNA binding by human eIF4H; inhibition, % at 35 µM; Q15056; eIF4H fluorescence polarization binding assay; 290,000 compounds, 0.94% hits; AID 2012;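 also: calls also rest on retests at 20 µM and on dose response follow-up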
eIF4E-4G inh: eIF4E/eIF4G interaction inhibition in translation initiation | TR-FRET eIF4E-eIF4GI(517-606) binding, 2 h | AID 782 | 220,000 compounds, 0.37% hits | P63073+Q04637 | inhibition, % at 21.7 µM;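 active = inhibition above about 30%, limit read from the data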;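 also: 0% = full FRET control wells and 100% = background wells lacking eIF4GI fragment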
PERK inhibitor: human PERK inhibition, primary cell-based screen; inhibition, % at 5.6 µM; AID 1416; CHO PERK-DD fusion, SEAP luminescence translation reporter; Q9NZJ5; 220,000 compounds, 0.17% hits;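 active = inhibition above the mean inhibition of all tested compounds plus 3 SD, set separately per screening campaign, cut at about 2.9% in these data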;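 also: PERK kinase domain activated by AP20187 dimerizer at 100 nM; 0% = DMSO with dimerizer and 100% = rapamycin at 8.4 µM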
* marks the source's active call; other numbers are inactive results; [ ] = dose if it differs, or a comment. Unless noted, no rule for the calls is given here.

How did Cc1occc1C(=O)NCc1ccco1 do in these assays?
MLLE-PAM2 inh: -4; PABP FP inh: active; eIF4H FP inh: 58*; eIF4E-4G inh: -1; PERK inhibitor: 0

Results for Cc1ccsc1CN(C)CC(=O)NCC(=O)Nc1ccc(F)cc1 ?
MLLE-PAM2 inh: -1

How did Cc1ccc(-c2nc3c(c(=O)[nH]c(=O)n3Cc3ccccc3)n2C)o1 do in these assays?
MLLE-PAM2 inh: 3; PABP FP inh: active; eIF4H FP inh: 88*; eIF4E-4G inh: 28; PERK inhibitor: 0

How did CSc1nc(=S)c2[nH]c(=S)[nH]c2[nH]1 do in these assays?
MLLE-PAM2 inh: 35; PABP FP inh: active; eIF4H FP inh: 92*; eIF4E-4G inh: 19; PERK inhibitor: 2

What do the screens show for `COc1ccc(/C(C)=N\NC(=O)CSc2nnc(C)s2)cc1`?
MLLE-PAM2 inh: 48*; PABP FP inh: inactive; eIF4H FP inh: -8; eIF4E-4G inh: -2; PERK inhibitor: 1

How did CC(C)c1ccccc1-n1c(SCc2cc(=O)oc3ccc4ccccc4c23)nnc1-c1cccnc1 do in these assays?
MLLE-PAM2 inh: -41; PABP FP inh: active; eIF4H FP inh: 58*; eIF4E-4G inh: -5; PERK inhibitor: 0

What do the screens show for `COc1ccc(NS(=O)(=O)c2cccc(C(=O)OCC(=O)N3CCN(c4ccc(OC)cc4)CC3)c2)cc1`?
MLLE-PAM2 inh: -1

How did O=c1c2ccccc2sc2nc(C3CCCCC3)n(Cc3ccco3)c(=O)c12 do in these assays?
MLLE-PAM2 inh: 27; PABP FP inh: inactive; eIF4H FP inh: 33; eIF4E-4G inh: -71; PERK inhibitor: -1

Results for Cc1cc(F)ccc1S(=O)(=O)N1CCCOC1CNC(=O)C(=O)NCCCN1CCOCC1 (centres undefined) ?
MLLE-PAM2 inh: 7; PABP FP inh: inactive; eIF4H FP inh: -11

What do the screens show for `COC/C=C/C1=CC2=CC(=O)C(C)(OC(=O)C3CCCC3)C(=O)C2=CO1` (centres undefined)?
MLLE-PAM2 inh: -9; PABP FP inh: active; eIF4H FP inh: 62*; eIF4E-4G inh: 8

How did C=CCn1c(-c2cccc(OC)c2OC)n[nH]c1=S do in these assays?
MLLE-PAM2 inh: -23; PABP FP inh: inconclusive; eIF4H FP inh: 0; eIF4E-4G inh: -1; PERK inhibitor: -1

What do the screens show for `CCOC(=O)/C=C1\SCC(=O)N1CC(O)CN1C(=O)CS/C1=C\C(=O)OCC`?
MLLE-PAM2 inh: -11; PABP FP inh: active; eIF4H FP inh: inconclusive; eIF4E-4G inh: -1; PERK inhibitor: 1

What do the screens show for `CC(=O)c1cccc(NC(=O)C2Cc3c(-c4ccc5c(c4)OCO5)ccnc3O2)c1` (centres undefined)?
MLLE-PAM2 inh: 11

What do the screens show for `CCCCn1c(SCC(=O)OCC)nc2c1c(=O)[nH]c(=O)n2C`?
MLLE-PAM2 inh: 18; PABP FP inh: inactive; eIF4H FP inh: 3; eIF4E-4G inh: 2; PERK inhibitor: 0

Results for Cc1ccc(C)c(S(=O)(=O)N2CCN(C(=O)c3ccc(OCc4c(C)noc4C)cc3)CC2)c1 ?
MLLE-PAM2 inh: 8

Results for COC(=O)CCC(=O)OC1(C)C(=O)C=C2C=C3CCCN3C=C2C1=O (centres undefined) ?
MLLE-PAM2 inh: -7; PABP FP inh: active; eIF4H FP inh: 107*; eIF4E-4G inh: 11

How did S=c1nc2c(n[nH]1)c1ccccc1n2CCc1ccccc1 do in these assays?
MLLE-PAM2 inh: 39*; PABP FP inh: inactive; eIF4H FP inh: -10

What do the screens show for `O=C(NC(=S)Nc1ccc(NC(=O)c2ccccc2)cc1)c1ccc(F)cc1`?
MLLE-PAM2 inh: 33; PABP FP inh: inactive; eIF4H FP inh: -4

Results for Clc1cccc(Cl)c1CNc1ccc(N2CCCC2)cc1 ?
PABP FP inh: inactive; eIF4H FP inh: 1; eIF4E-4G inh: 12; PERK inhibitor: 1

What do the screens show for `CCOC(=O)c1c(C)[nH]c(C(=O)N/N=C\c2ccccc2O)c1C`?
MLLE-PAM2 inh: 8; PABP FP inh: active; eIF4H FP inh: 14; eIF4E-4G inh: 4; PERK inhibitor: 1

What do the screens show for `N#CCCN(C(=O)CSc1ccc2c(c1)OCCO2)c1ccccc1`?
MLLE-PAM2 inh: 41*; PABP FP inh: inactive; eIF4H FP inh: 9; eIF4E-4G inh: 1; PERK inhibitor: 0

What do the screens show for `COC(=O)C1=C(C(=O)OC)[C@@H]2Nc3ccccc3[C@@]23C[C@@H](C(=O)OC)N=C3N1`?
MLLE-PAM2 inh: 11; PABP FP inh: inactive; eIF4H FP inh: -14; eIF4E-4G inh: -1

What do the screens show for `CCCc1cc(=O)[nH]c(SCC(=O)Nc2cc(S(=O)(=O)N(CC)c3ccccc3)ccc2Cl)n1`?
MLLE-PAM2 inh: 1

What do the screens show for `O=C(NC(=S)Nc1cccc2c(O)cccc12)c1ccccc1[N+](=O)[O-]`?
MLLE-PAM2 inh: 17; PABP FP inh: active; eIF4H FP inh: 75*

What do the screens show for `CCOC(=O)CSC1=N/C(=C\c2cc(OC)c(OC)c(OC)c2)C(=O)N1C`?
MLLE-PAM2 inh: 42*; PABP FP inh: inactive; eIF4H FP inh: -2; eIF4E-4G inh: 6; PERK inhibitor: 1

Results for COc1ccc(C(CC(=O)O)NC(=O)c2ccccc2[N+](=O)[O-])cc1 (centres undefined) ?
MLLE-PAM2 inh: 4; PABP FP inh: inactive; eIF4H FP inh: 3; eIF4E-4G inh: 0; PERK inhibitor: 1

What do the screens show for `Cc1csc(NC(=O)/C=C/c2ccco2)n1`?
MLLE-PAM2 inh: -6; PABP FP inh: active; eIF4H FP inh: 82; eIF4E-4G inh: -3; PERK inhibitor: 0

Results for O=C1Nc2ccccc2N(O)N1c1cc(-c2cccc(Cl)c2)no1 ?
MLLE-PAM2 inh: -3; PABP FP inh: inactive; eIF4H FP inh: -4; eIF4E-4G inh: -8; PERK inhibitor: 1

Results for CC1=CC(C)C(/C=N/N=C(N)N)C(C)C1 (centres undefined) ?
MLLE-PAM2 inh: -9; PABP FP inh: inactive; eIF4H FP inh: 0; eIF4E-4G inh: -1; PERK inhibitor: 1

Results for CN1CCN(C(CNC(=O)c2ccc(Br)o2)c2ccc(F)cc2)CC1 (centres undefined) ?
MLLE-PAM2 inh: -9

Results for N/C(=N\OC(=O)c1ccc2c(c1)OCO2)c1cccc([N+](=O)[O-])c1 ?
MLLE-PAM2 inh: 5; PABP FP inh: inactive; eIF4H FP inh: 2; eIF4E-4G inh: 0; PERK inhibitor: 1

How did O=C(C1=NN[C@@H]2C(=O)N(Cc3ccccc3)C(=O)[C@H]12)c1ccc(F)cc1 do in these assays?
MLLE-PAM2 inh: 7; PABP FP inh: inactive; eIF4H FP inh: -16; eIF4E-4G inh: 0; PERK inhibitor: 1

Results for CCN(CC)CCN1C(=O)c2cccc3cc(N)cc(c23)C1=O ?
MLLE-PAM2 inh: 105; PABP FP inh: active; eIF4H FP inh: 91*; eIF4E-4G inh: 8; PERK inhibitor: 1

Results for COc1ccc(C=Nc2ccc3[nH]ncc3c2)c(O)c1 ?
MLLE-PAM2 inh: 0; PABP FP inh: active; eIF4H FP inh: 77*; eIF4E-4G inh: 4; PERK inhibitor: 2

What do the screens show for `COc1ccc(NC(=O)Nc2nc3c(s2)CCCC3)cc1`?
MLLE-PAM2 inh: 0; PABP FP inh: active; eIF4H FP inh: 80*; eIF4E-4G inh: 1; PERK inhibitor: 0

How did C=C(C)C(=O)Nc1cccc(C2=NOC3(C2)C[C@@H](C(N)=O)N(C(=O)CC(c2ccccc2)c2ccccc2)C3)c1 (some centres undefined) do in these assays?
MLLE-PAM2 inh: 2; PABP FP inh: active; eIF4H FP inh: 90*; eIF4E-4G inh: 2
